In the supplement of paper PMC4166925:
± gives the standard deviation of the averaged measurements. Over roughly 33,000 sequences, “E-score (dimensionless, -0.5 to 0.5)” has its median near -0.046; the highest 2% begin near 0.36. Many of the other results were omitted from the sample, so the highest values are more common in it than they were.

tested on: T1, SpTbr T-box DNA-binding domain (GST fusion); assay: PBM E-score of 8-mer (E-score (dimensionless, -0.5 to 0.5)); Tbr is Tbrain of the sea star Patiria miniata (Pm) or the sea urchin Strongylocentrotus purpuratus (Sp); higher = stronger binding preference; conditions: the construct has about 5 more residues each side
T1 sequence: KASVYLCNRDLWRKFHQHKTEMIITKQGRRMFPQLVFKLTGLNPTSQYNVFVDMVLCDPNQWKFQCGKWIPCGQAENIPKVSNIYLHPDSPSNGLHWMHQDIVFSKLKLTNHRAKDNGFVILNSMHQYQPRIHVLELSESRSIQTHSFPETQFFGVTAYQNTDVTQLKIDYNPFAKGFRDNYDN
Experimental: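 Universal protein-binding microarray (Agilent AMADID 016060, 60-bp probes with a 35-bp variable region) incubated with 200 nM GST-fused Strongylocentrotus purpuratus Tbr T-box DNA-binding domain (residues 362-554) in PBS pH 7.5. Scored for every ungapped 8-mer (given with its reverse complement) as E-score (range -0.5 to 0.5; >0.45 counts as bound) and Z-score of median probe intensity. Two replicate arrays (datasets 1 and 2).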
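Also: protein at 200 nM in PBS on universal double-stranded arrays.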

| Sequence | PBM E-score of 8-mer |
| --- | --- |
| TGCCCACA | 0.0199 ± 0.1 |
| AGCGTCCC | -0.148 ± 0.0096 |
| CATCGCGC | 0.259 ± 0.032 |
| CGTGCGGA | 0.147 ± 0.028 |
| AACAGAGT | -0.0053 ± 0.1 |
| CCCCCATC | -0.0563 ± 0.053 |
| GACGGGCC | -0.12 ± 0.046 |
| AATCTTCC | -0.133 ± 0.036 |
| AAGTGTTG | 0.422 ± 0.02 |
| AATGGACC | -0.2776 ± 0.0022 |
| GTGGCCAC | 0.225 ± 0.026 |
| CACAGGGG | 0.0864 ± 0.031 |
| AGTATCGC | 0.185 ± 0.0083 |
| AAAGTGAC | 0.367 ± 0.032 |
| ACTTGTGG | 0.205 ± 0.00054 |
| AAACCACT | -0.258 ± 0.016 |
| CAAGTGCC | 0.266 ± 0.0062 |
| GCACGCGC | 0.216 ± 0.095 |
| GCACCTGC | 0.388 ± 0.024 |
| AGGAAAAT | -0.182 ± 0.018 |
| ACACCACG | 0.332 ± 0.018 |
| GATGTCAA | 0.197 ± 0.0064 |
| CACGCCTC | 0.395 ± 0.032 |

| Sequence | PBM E-score of 8-mer |
| --- | --- |
| GGTAGACA | -0.025 ± 0.028 |
| ACGCCACT | 0.285 ± 0.013 |
| AGTGAACA | 0.175 ± 0.0043 |
| GAGTGTCA | 0.4478 ± 0.0016 |
| ACTAACAC | 0.402 ± 0.0071 |
| CGCAACAC | 0.306 ± 0.024 |
| AAACATTG | 0.0255 ± 0.053 |
| AAGTGCTA | 0.419 ± 0.014 |
| GAGTTAGC | 0.0856 ± 0.074 |
| CACAACAG | 0.198 ± 0.0064 |
| AACGCCTT | 0.367 ± 0.041 |
| GTGTAAAC | 0.367 ± 0.02 |
| ACAGTGTA | 0.0565 ± 0.017 |
| TCGCACCA | 0.434 ± 0.023 |
| AAAGAGAG | -0.0256 ± 0.025 |
| ACGCAAGC | -0.101 ± 0.061 |
| CACCTGCA | 0.346 ± 0.0038 |
| AAAAGGTA | -0.207 ± 0.011 |
| ACACCTAT | 0.4592 ± 0.0012 |
| AGTCCATA | -0.295 ± 0.063 |
| CACTCTCA | 0.317 ± 0.00081 |
| GAATCTTA | -0.197 ± 0.05 |
| ATACCTAT | -0.0845 ± 0.068 |

| Sequence | PBM E-score of 8-mer |
| --- | --- |
| GGTAACAC | 0.435 ± 0.0032 |
| AGGCCAAC | -0.0875 ± 0.028 |
| GGCGACAC | 0.381 ± 0.0043 |
| GCTGTCAA | 0.318 ± 0.049 |
| ATCGCGCA | 0.151 ± 0.015 |
| GCACGTGC | 0.312 ± 0.081 |
| CATCGACA | 0.222 ± 0.013 |
| AAGCGTGA | 0.415 ± 0.01 |
| ACGTGAAC | 0.126 ± 0.031 |
| CCACCTCA | 0.172 ± 0.067 |
| CACACACC | 0.454 ± 0.013 |
| CCCAGAGG | -0.127 ± 0.05 |
| ACTTGAGG | -0.00245 ± 0.078 |
| AATATCAT | -0.161 ± 0.0081 |
| AGCACCCG | 0.257 ± 0.011 |
| ACACAGTA | 0.116 ± 0.02 |
| CGTGCGAG | 0.373 ± 0.018 |
| GAGATGGC | -0.0157 ± 0.0073 |
| ACACTTGG | 0.367 ± 0.022 |
| AAACACCC | 0.1718 ± 0.0003 |
| GGTTCACA | 0.3973 ± 0.0018 |
| CACCTGTA | 0.331 ± 0.036 |
| GCCGTTTA | 0.0646 ± 0.08 |

| Sequence | PBM E-score of 8-mer |
| --- | --- |
| CGGTGCCA | 0.119 ± 0.02 |
| AATGTGTG | 0.4245 ± 0.0035 |
| ATTTCACG | 0.293 ± 0.04 |
| ACTCTTTG | 0.221 ± 0.066 |
| AGTGTGGG | 0.399 ± 0.018 |
| GTAGAAAA | -0.0889 ± 0.057 |
| AGCATCTG | -0.116 ± 0.028 |
| CTGTTGTA | 0.0999 ± 0.01 |
| CAAGTGTC | 0.351 ± 0.012 |
| ACACTTAT | 0.402 ± 0.0068 |
| GAGTGTGC | 0.296 ± 0.015 |
| CACTTCAA | 0.213 ± 0.013 |
| GGTTATCA | 0.0778 ± 0.034 |
| AAGAGTAT | -0.163 ± 0.024 |
| GGCAACAA | 0.13 ± 0.019 |
| ATCCTGCC | -0.182 ± 0.054 |
| GAGGTGAC | 0.429 ± 0.018 |
| CCCCTTTC | -0.132 ± 0.052 |
| AGGGACGA | 0.053 ± 0.072 |
| ACACCATC | 0.3674 ± 0.0022 |
| CGTCGACA | 0.251 ± 0.031 |
| TAGATCCA | -0.288 ± 0.061 |
| AAGTTGGT | -0.0114 ± 0.097 |

| Sequence | PBM E-score of 8-mer |
| --- | --- |
| GCTAACAC | 0.417 ± 0.0044 |
| AACCTCAA | -0.158 ± 0.018 |
| CGCACTGC | 0.104 ± 0.0094 |
| AGTGCCAC | 0.25 ± 0.013 |
| AACACCAA | 0.356 ± 0.012 |
| AAGGAGAG | -0.168 ± 0.0067 |
| CTGCGTGA | 0.172 ± 0.033 |
| TTCGCCAA | 0.124 ± 0.054 |
| GGGGTGAC | 0.293 ± 0.043 |
| AAACGTGG | 0.144 ± 0.0096 |
| AAACACCA | 0.238 ± 0.027 |
| CTGCCAAA | 0.0249 ± 0.15 |
| GCACGCGA | 0.186 ± 0.025 |
| CGCTAACC | 0.19 ± 0.0091 |
| AGGTTTGC | -0.0997 ± 0.11 |
| ACTCGCAT | -0.00696 ± 0.059 |
| AGTAGGTG | 0.3972 ± 0.0024 |
| ATGGTGTC | 0.392 ± 0.005 |
| ACTTACAC | 0.251 ± 0.075 |
